Sampled rows, rich in hits. Any-hit rate of the full collection: about 1.1%.
GALK inh: inhibitors of human galactokinase; Purified GALK, Kinase-Glo residual ATP luminescence; Potency, µM (series often up to 57.5 µM), usual class: inhibitors; P51570; 0.007% of 270,000 active
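Galactose (100 uM) and ATP (35 uM) were turned over by 5 nM GALK for 1 h at RT. Kinase-Glo Plus then converted the remaining ATP into a luminescent signal.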
rTrxR1 inhibitor: rat TrxR1 inhibition. O89049. recombinant rTrxR1, NADPH fluorescence consumption, selenite substrate. Potency, µM (doses to about 114 µM), actives largely listed as inhibitors. 1% of 390,000 active. AID 588453; further: nearly all actives have a fitted effect of over 65% in size
Target sequence (O89049 whole entry, looked up): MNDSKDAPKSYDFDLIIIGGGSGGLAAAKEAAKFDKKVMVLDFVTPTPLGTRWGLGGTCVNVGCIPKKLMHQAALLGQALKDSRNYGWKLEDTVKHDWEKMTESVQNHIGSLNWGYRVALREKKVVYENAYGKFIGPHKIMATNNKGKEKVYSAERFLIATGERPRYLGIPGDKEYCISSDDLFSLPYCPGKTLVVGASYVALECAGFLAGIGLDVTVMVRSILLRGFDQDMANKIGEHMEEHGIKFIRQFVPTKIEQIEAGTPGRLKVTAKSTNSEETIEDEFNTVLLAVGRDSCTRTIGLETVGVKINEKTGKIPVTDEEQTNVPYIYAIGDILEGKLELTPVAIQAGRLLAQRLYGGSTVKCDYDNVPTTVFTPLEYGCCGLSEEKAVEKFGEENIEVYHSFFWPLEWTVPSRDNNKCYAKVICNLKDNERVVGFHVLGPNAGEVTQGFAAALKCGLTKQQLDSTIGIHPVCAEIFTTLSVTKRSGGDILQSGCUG
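Rat TrxR1 (90 nM in the dispensed reagent) was pre-reduced with 400 uM NADPH for 5 min at room temperature, then incubated with compound for 15 min. After 400 uM selenite was added, NADPH fluorescence (Ex 340/Em 450 nm) was followed for 8 min.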
TrxR1 substrate: substrates of rat thioredoxin reductase 1 | O89049 | purified TrxR1 substrate turnover, NADPH consumption readout | Potency, µM (series often up to 114 µM) | 0.01% of 390,000 active | AID 588456; further: nearly all actives have a fitted effect of over 50% in size
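Rat TrxR1, dispensed at 90 nM, was prereduced with 400 uM NADPH (final) for 5 min at ~22 deg C, then incubated with compound 15 min before 400 uM selenite. A first-read NADPH fluorescence drop versus no-compound background flagged substrates.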
PI4K2A block: blocks human PI4K2A kinase activity. purified PI4K2A, ADP-Glo luminescence, 1 h; stronger effect = lower value. activity change, negative = inhibition, % at 76.9 µM. 0.13% of 420,000 active; in the data active means activity change below about -50%; inconclusive means mostly about -30% to -49%
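Compounds are screened against recombinant PI4K2A using PI as substrate and ATP, the latter dispensed at 300 microM. Reactions run one hour at ambient temperature before ADP-Glo detection; full inhibition defined by wells lacking enzyme.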
Each line names hits and unclear results; the compound was inactive in the other large screens. Unless noted, the call rests on the fitted dose curve; in most records, active means well fitted curve in the direction sought with a large enough effect; inconclusive means small, poorly fitted or top-dose-only effect, or another doubt; inactive means no such curve, though single readings can be large; an effect the other way counts as inactive or inconclusive.

O=C(CCS(=O)(=O)c1ccc(Br)cc1)Nc1ccccn1	rTrxR1 inhibitor 44.7µM
COC(=O)CSc1nnc(C)c(=O)[nH]1	none
Brc1ccc(Nc2c3c(nc4nncn24)CCC3)cc1	rTrxR1 inhibitor 22.4µM (no result: GALK inh)
CC(C)OP(=O)(CP(=O)(OC(C)C)OC(C)C)OC(C)C	none (no result: GALK inh, rTrxR1 inhibitor, TrxR1 substrate)
NS(=O)(=O)c1ccc(NC(=S)Nc2ccn(Cc3cccc4ccccc34)n2)cc1	rTrxR1 inhibitor 13µM
NS(=O)(=O)c1ccc(CNC(=O)/C=C/c2ccco2)cc1	rTrxR1 inhibitor 18µM
CC1(C)C(=O)C=CC(=O)C(C)(C)C(=O)C=CC(=O)C(C)(C)C2=CC=C(O2)C(C)(C)C(=O)C=CC1=O	rTrxR1 inhibitor 16µM (no result: GALK inh)
CCOC(=O)CNc1nnc(SCC(=O)OCC)[nH]c1=O	rTrxR1 inhibitor 10µM
Cc1noc2c1C(c1ccc(N(C)C)cc1)C1=C(CC(C)(C)CC1=O)N2 (stereo not given)	rTrxR1 inhibitor 50.1µM
Cc1ccc(-c2csc3ncn(-n4c(C)ccc4C)c(=O)c23)o1	rTrxR1 inhibitor 31.6µM
CC(C)CN1C(=O)/C(=C/c2ccco2)NC1=S	none (no result: GALK inh)
O=C(N/N=C\C=C\c1ccc([N+](=O)[O-])o1)c1cccs1	rTrxR1 inhibitor 7.9µM
CCC(Sc1nnc2c3ccccc3n(CC)c2n1)C(=O)Nc1ccc(NC(C)=O)cc1 (stereo not given)	none (no result: GALK inh)
COC(C/C=C\C(=O)[C@H](C)OCc1ccccc1)OC	rTrxR1 inhibitor 44.7µM (no result: GALK inh)
O=C(Nc1nc2ccc(F)cc2s1)c1nc(S(=O)(=O)Cc2ccccc2)ncc1Cl	rTrxR1 inhibitor 3.5µM (no result: GALK inh)
CCn1nc(-c2ccc(C)cc2)nc2c(=O)n(C)c(=O)nc1-2	rTrxR1 inhibitor inconclusive, TrxR1 substrate 50µM (no result: GALK inh, PI4K2A block)
CCOc1ccccc1CNC(=O)c1cc2n(n1)CCCN(Cc1ccc(C)cc1)C2=O	none (no result: GALK inh)
O=S1(=O)C[C@H](N2CC[C@@H](O)C2)[C@@H](COCc2ccccc2)N1	none (no result: GALK inh, rTrxR1 inhibitor, TrxR1 substrate)
COc1ccc(S(=O)(=O)CCC(=O)NCc2ccc(C)o2)cc1	rTrxR1 inhibitor 20µM (no result: GALK inh)
Cc1ccc(N2CCN(C(=O)c3nn(C)c4c3CSc3ccccc3-4)CC2C)cc1 (stereo not given)	none (no result: GALK inh)
CCOC(=O)CSc1nc2cc3c(cc2c(=O)n1CCCC(=O)NCCc1ccc(OC)c(OC)c1)OCO3	none (no result: GALK inh)
Cc1cc(O)c(C(c2ccccc2)N2CCCCC2)c(=O)n1Cc1ccco1 (stereo not given)	none (no result: GALK inh)
CCC(NC(=O)Nc1ccc(O)cc1)(C(F)(F)F)C(F)(F)F	PI4K2A block -51.8
CN(C)CCC(=O)c1ccc2c(c1)OCO2	rTrxR1 inhibitor 0.316µM
Cc1cccc(CS(=O)(=O)c2ncc(Cl)c(C(=O)Nc3c(C)cccc3C)n2)c1	rTrxR1 inhibitor inconclusive
CC(NC(=O)Nc1ccc(O)cc1)(C(F)(F)F)C(F)(F)F	PI4K2A block -51.4
CC(C)c1nn2c(=O)cc(COC(=O)c3ccc(NC(=O)C4CCCCC4)cc3)nc2s1	none (no result: GALK inh)
COC(=O)[C@]12C[C@H](CC(=O)N3CCCCC3)C(=O)N(CCC3=CCCCC3)C1=C[C@H](C1CCCC1)O[C@@H]2C	none (no result: GALK inh, rTrxR1 inhibitor, TrxR1 substrate)
CC(=O)Oc1ccc(C2(c3ccc(OC(C)=O)cc3)Oc3ccccc3NC2=O)cc1	none (no result: GALK inh, rTrxR1 inhibitor, TrxR1 substrate)
CCc1nc2ccc(C(=O)Nc3ccc(NC(C)=O)cc3)cc2nc1CC	none
Cc1ccc(C)c(CN2C(=O)c3ccccc3S(=O)(=O)c3ccc(C(=O)N4CCN(c5ccccc5F)CC4)cc32)c1	none (no result: GALK inh)
COc1ccc(NC(=S)Nc2ccc3nccnc3c2)cc1	rTrxR1 inhibitor 15.8µM
CN1OC[C@@H]2CN(S(=O)(=O)c3cc(Cl)cc(Cl)c3)[C@H](c3ccc(-c4ccc(C#N)cc4)cc3)C[C@@H]21	none (no result: GALK inh, rTrxR1 inhibitor, TrxR1 substrate)
CC1(C)CC(=O)C2=C(C1)OC1=C(C(=O)CC(C)(C)C1)C2c1ccc(O)cc1O	rTrxR1 inhibitor 3.5µM
Cc1ccc(S(=O)(=O)Nc2nc3ccccc3nc2NCc2ccco2)cc1	rTrxR1 inhibitor 8.9µM
CCN(CC)c1cc2c(cc1F)c(=O)c(S(=O)(=O)c1ccc(OC)cc1)cn2Cc1ccccc1	none (no result: GALK inh)
CCOc1ccc(NC(=O)CSc2cn(CC(=O)N3CCCCCC3)c3ccccc23)cc1	none (no result: GALK inh)
O=c1c(Br)c(Br)cnn1-c1ccccc1	rTrxR1 inhibitor inconclusive
O=C(Nc1ccc2nc(-c3ccco3)[nH]c2c1)c1ccco1	rTrxR1 inhibitor inconclusive
O=Cc1[nH]c2ccccc2c1N(C(=O)CCl)c1ccc([N+](=O)[O-])cc1	rTrxR1 inhibitor 11µM
COc1ccc(/C=N\Nc2ccc([N+](=O)[O-])cc2[N+](=O)[O-])c(C(=O)O)c1OC	rTrxR1 inhibitor 50µM
CCN1CCOC(=O)C1CC(=O)Nc1ccc(C(C)=O)cc1 (stereo not given)	rTrxR1 inhibitor inconclusive (no result: GALK inh)
Cc1cccc(Cn2ncc(Cl)c(Cl)c2=O)c1	rTrxR1 inhibitor 50.1µM
Nc1ccc2c(c1)CN1C(=O)c3ccccc3C1=N2	none (no result: GALK inh, rTrxR1 inhibitor, TrxR1 substrate)
Cc1ccc(C(=O)/C=C/C(=O)c2ccc(C)cc2)cc1	rTrxR1 inhibitor 3.2µM
CC(=O)n1cc(N(C(=O)CCl)c2ccccc2)c2ccccc21	rTrxR1 inhibitor 0.63µM
Cc1ccc2oc(-c3ccc(C)c(NC(=O)/C=C/c4ccco4)c3)nc2c1	rTrxR1 inhibitor 31.6µM (no result: GALK inh)
Cc1ccc2ncnc(NCc3ccco3)c2c1	rTrxR1 inhibitor 79µM (no result: GALK inh, PI4K2A block)
Cc1ccc(C)c(S(=O)(=O)NCC(c2ccco2)S(=O)(=O)c2ccc(F)cc2)c1 (stereo not given)	rTrxR1 inhibitor inconclusive (no result: GALK inh)
O=C(CCl)Nc1c2c(nn1-c1ccccc1)CSC2	rTrxR1 inhibitor 12.6µM
COc1ccc(/C=C/S(=O)(=O)NCc2ccc(F)cc2)c(CNC(=O)OC(C)(C)C)c1	none (no result: GALK inh, rTrxR1 inhibitor, TrxR1 substrate)
O=C(N/N=C/c1ccc([N+](=O)[O-])o1)c1ccc(NS(=O)(=O)c2cccs2)cc1	rTrxR1 inhibitor 10µM
COc1cc(/C=C(\C#N)c2nc3ccccc3[nH]2)cc(Cl)c1OCc1ccccc1Cl	none (no result: GALK inh)
COc1ccccc1/C=C/C=C1\Oc2c(ccc(O)c2CN2CCN(CCO)CC2)C1=O	rTrxR1 inhibitor 25.1µM
CCN(CC)c1ccc(NC(=O)C2CCN(S(=O)(=O)c3c(C)noc3/C=C/c3ccccc3F)CC2)c(C)c1	none (no result: GALK inh)
CCOC(=O)CNC1CC(=O)N(c2ccc(Br)cc2)C1=O (stereo not given)	rTrxR1 inhibitor 28.2µM
COc1ccc(NC(=O)c2cc3ccccc3o2)c(OC)c1	none (no result: GALK inh)
COc1ccc(NC(=S)Nc2ccc(N)c([N+](=O)[O-])c2)cc1	PI4K2A block -52.7
CCOc1ccccc1NC(=O)Nc1cc2c(cc1N1CCCCC1)n(CC)c(=O)n2CC	none (no result: GALK inh)
Cc1ccc(C)c(NC(=O)CCN2C(=O)c3ccccc3Sc3ncccc32)c1	rTrxR1 inhibitor 50µM (no result: GALK inh)
COC(=O)CSc1[nH]c2ccc(Br)cc2c1[N+](=O)[O-]	rTrxR1 inhibitor 11.2µM
O=S(=O)(NCC(c1ccco1)S(=O)(=O)c1cccs1)c1ccc(F)c(C(F)(F)F)c1 (stereo not given)	rTrxR1 inhibitor 0.447µM (no result: GALK inh)
CC(C)(C)n1ncc2c(=O)n(Cc3ccc(F)c(C(F)(F)F)c3)cnc21	none (no result: GALK inh, PI4K2A block)
CC(=O)N1CCc2cc(S(=O)(=O)C(C)CC(=O)NCc3ccc(C)o3)ccc21 (stereo not given)	none
CCN1CCN(C(c2cccc(F)c2)c2c(O)cc(C)n(CCOC)c2=O)CC1 (stereo not given)	rTrxR1 inhibitor 11µM (no result: GALK inh)
CCS(=O)(=O)c1ncc(Cl)c(C(=O)Nc2ccc(S(=O)(=O)N(C)c3ccccc3)cc2)n1	rTrxR1 inhibitor 2.8µM
